From the supplement of paper PMC12632987
Over roughly 2,300 sequences, “median log2 fold change of GCK-ALFA target abundance (FLAG IP / Myc IP barcode read proportion)” has its median near 0.095; the lowest 2% begin near -0.47. For the sample, the lowest values were picked, then their nearest neighbours and some sequences at random.

B1: LC3A_free_8_2533 (protein)
chain: KREEFVNKALELLDEFEEEIRKKAKELGLDELDILDLELLIGSLKIEVVELRDKPMEEILKTIEEGLEEIIEEAKELSEELAEKVEELAEEILEELKEMM
B2: LC3A_147_503 (protein)
chain: YLLKVDIDIIVKNAEEEVKKMVEEIEEELKKKGFEVKVKINIEQLDENTTYISINIEVKAKTKEEAEEAANYIIDKFDKYLEENKDKILGALISVEIEKE
B3: LC3A_28_660 (protein)
chain: SATREAADAAIAAARAAAARGEPAVITLTVTGDATPEDIDYVLAALEEIAAILAPIPGSAIVIDLEAGVDPEHRQRIIDKAEELEKRYPNVTVIIAEEEE
B4: LC3A_3_1416 (protein)
chain: MEEAKKKALEALKKAGHSEETLKALNELVDLLEARGAEEEAKEVLELVLENKDISSELLLEVLNEAIELLTVKKLSPEEVIKELKEELRIARNEEEIIEL
B5: LC3A_3_1375 (protein)
chain: SEELIEETLAYLREKGKSEETLEAVRRAMEALAEKGYEEALKTFAELLKEMEDLPDEILLDFAEDVLEAVENEDLNEEELIEFIKEEARVARSEGEIIEL
B6: LC3A_free_8_2497 (protein)
chain: SRQEIVDRLLELIDELEEELEEKAKELGLSELDILDITLELGSLKAEIISNSDEPLEVIREELEEGLEEIIELTEELSEELEELAEEGAEKILEELEELE
B7: LC3A_28_1014 (protein)
chain: SHMEERVAALIAEIEAALAKGEYVVATLTITPEDSLEEVKAAMERVGKAALEAAKKGIVDVVVDLEKGVSQEKLDAVMEAADELEKKAPKLNVVIALEEE
B8: LC3A_free_0_2106 (protein)
chain: MTVVGEVLAITEKALTPEQLKKVKEEMEKIAKELEEEYGMKVEVTVKEVDGRTVFTLKFSKEGLSIEEAIEIVDEVADKLEEKLKELGADVTIYTSVYEE
B9: LC3A_17_544 (protein)
chain: MEELKKELEKLLKKLEELVKELEKYDPEKAKKLKKQLEEAKKLIKAGKLREAAELLAKAAREAADAFEKLEPKYGTKASVLAMEASGLELEAIRILLKLE
B10: LC3A_17_542 (protein)
chain: MEEIKKELEELLKKLEKLVEKLAEYDPEKAKKLKKKLEEAKKLIKAGKLKEAAELLAEAAREAAEAWEELEPEYGTEASVYAMEASGLELEAIGILLKLD
B11: LC3A_28_1074 (protein)
chain: SAVEEENEKILKEAKEAKEKGEPAVITIKIDESDTDEDIEKKLETIREVAEILKDVEGAAIIIDLEGEKALSRLDEVADLADELEEKYPNLTVIIALDDE
B12: LC3A_free_46_2358 (protein)
chain: YKAEIDIDLLHEDKEVLEKAVEEIEKAAREIAEKYGLKVEIEKEFEKLPDGSYYARIRITLEGEDKEKVEEAVNELINEIDKISKKYDVASIISYEIEEK
B13: LC3A_free_8_2524 (protein)
chain: SKQEFANKATEVLDELEEKLRKALEELGASRLDILEAEVLVGSIIAEVISLSDKEPEEQLKAIKEGLKDLVEELEKYKETVKKLADEALKKIEEIKKELE
B14: LC3A_147_445 (protein)
chain: VKVEVTIGVLMKNKPEVGDELVEKLRETAEAAGAEVEVEVEREKIDENTVYLLIKLTLTTETREAAEALANKVIDTVEEFAEKHKDEILGYIISVEISEA
B15: LC3A_127_188 (protein)
chain: EIEKLIKELLKELEKLSELLSSPDFDLEEAEKLAKKILKLAKELEKLDPRFKPLVEDAKELLKIIEEMKNASPAEQEELKEHALMLVEGMEIEALSLELK
B16: LC3A_free_46_2376 (protein)
chain: YKIEIDIYFSAMSKEKAEEMAEEIKKAAEEISKKTGVKIEVEVKIITDENGETWLEVKVTIEGEDKEKALKAATELIDKFDEIAEKHGVSLIISVEEIDE
B17: LC3A_59_2018 (protein)
chain: SEELEALRERLREAVDDIDAFVAIVREGLERFRDDPERVRALLRAAMDVIVEELGMDPEEAEKTLAEMLAIWETEPDKEEAIARVTELVRDTLLLTPIEE
B18: LC3A_free_8_2515 (protein)
chain: MNQEFANKATEILEELEEKLVELLKEKGASELDILEAELLIGSAIAEVISLSDKSPEEILKAIRESLEELVEELEEHREEVKELAEEALKKIEEKKKELE
B19: LC3A_3_1855 (protein)
chain: MEEIIEEALKLLKELGRSEETIEAARKLLEALKERGFEEAAKVLLEELKKLKNVSDEDLLEMFNELLKALEEEDLNEEEAIELIKSEARVLLNAEEIEEL
B20: LC3A_3_1647 (protein)
chain: PEEEVEETVELLREAGHSEETIEAFRETAEALLERGYEEALRVLIEETRELLDLPDEILLAMLEEVLRVIKEEDLSEEEVIEEIRRIARIARSEGEIIEL
B21: LC3A_free_39_2193 (protein)
chain: SAAETEKAKAELLALAAEAGEEAKKLAEEIIKLIGEDLEKLKKLLEALKKAKEAGVDVLEVLKEALELAKELKKQGKSKEEIFEEVLELIEDAINLIPID
B22: LC3A_28_1195 (protein)
chain: SLAEETIKKIREQAKKALEEGDGAVIEVNISKELSDEGIDKILETIKEEAAKLADLESVSIIINVESGVSQENIDKIADTGEEIEEKYPNVTVIIALDED
B23: LC3A_28_898 (protein)
chain: MSALESAEAALAAVRAAVAAGDQAPLVLEVKAPSTEEDTEKLIELLEEIAREASQLTGVTIVIDIDESVSEENQQKLIDKAEELEKKYPNVTVIIALPES
B24: LC3A_28_683 (protein)
chain: SETDESIEKALKKAKEALEKGKPEVIEIKVSGDTTEEELEKILEALEEIAEIANKVPGSAIIIDIDADLPQEFRDKLIDKAEELEEKYPNVTIIFALEER
B25: LC3A_free_0_2122 (protein)
chain: KKTVVEVVVILDESTSKETAEEIYEKLKEKAEELAKEAGAEVESSLSEVDGSYIITIKITLPTDDIDKALELEDKLVETAEEIAKEAGVEATIYSSVYLE
B26: LC3A_3_1412 (protein)
chain: LEERREALLAELRAAGWSEETLAAVEELLEALLARGAEEEAERALELLRAARDLPSERLLEVVEEALRALREEGLSPEEVIALLEELLRVARAEQEIEEL
B27: LC3A_28_1281 (protein)
chain: SEIEEEIERAIKEAKEAKEKGEPAVIEIEVPGDATEEEIEKVIKGLEEIAEILKDIPNQAIVINVDSGVKEEHIDKLVDKAEEIEEKYPNVTVIIALDED
B28: LC3A_3_1385 (protein)
chain: MEEEMEKTLERLREAGHSEETIEAARKALEALIEKGYENSAKTFIELLDELIHLPDELLLELFEDVLELIETEDIDEETLTEKIKEIASVYKNESEIEEL
B29: LC3A_free_26_2139 (protein)
chain: EKFVDIYLIDEAIDALEKAKELAKKIEGIGEKLVKLLEEALKLIEKETLESLEKAIKILKEIKELIEKDKTIDEETKKELLELVTKALEKVEEVVKIMKE

These binders were tested against MAP1LC3A, Q9H492 (assay: median log2 fold change of GCK-ALFA target abundance (FLAG IP / Myc IP barcode read proportion) (log2 ratio); each designed protein is fused to an ALFA-tag nanobody in HEK293 cells to bring the named protein to FLAG-tagged glucokinase (GCK); Myc marks an untargeted standard; higher = target protein stabilised (more abundant)). Conditions: target protein: 3xFLAG-MCP-GCK-ALFA reporter; HEK293 landing pad (RPLP).
Procedure, shortened: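 An ALFA-nanobody-fused binder library was recombined into HEK293 landing-pad cells and induced with 2 μg mL^−1 doxycycline. Cells were transfected with a plasmid expressing a FLAG-tagged target and a Myc-tagged standard. After 48 h, lysates underwent anti-FLAG and anti-Myc immunoprecipitation, and circular RNA barcodes were reverse transcribed, amplified and sequenced. Target abundance is the per-binder median log2 ratio of FLAG to Myc barcode read proportions. Barcodes needed ≥10^−7 proportion in both replicates, binders ≥3 barcodes per replicate, and a 10^−6 pseudocount was added; the two replicates were pooled.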

Binder | median log2 fold change
B1 | -0.133
B2 | -0.665
B3 | 0.104
B4 | 0.297
B5 | 0.306
B6 | -0.679
B7 | -0.297
B8 | -0.0524
B9 | 0.0592
B10 | -0.71
B11 | 0.0473
B12 | -0.026
B13 | -0.575
B14 | -0.265
B15 | 0.156
B16 | -0.231
B17 | -0.587
B18 | 0.159
B19 | 0.224
B20 | 0.138
B21 | 0.242
B22 | 0.229
B23 | 0.201
B24 | -0.521
B25 | -0.221
B26 | 0.243
B27 | -0.286
B28 | 0.082
B29 | 0.132
